This is part of a sample that, as a whole, favours compounds with a hit. Of some 83,000 tested, about 20% had one in any assay.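 Growth was measured after 48 h exposure to one concentration of compound in 96-well plates. Values under 10 count as active.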 Calls of active or inactive are those of the source.
test system: MDA-MB-231 breast; assay: NCI-60 one-dose screen, 48 h (100 = growth as untreated, 0 = no growth, -100 = all killed); details: 10 µM unless noted

SMILES	growth
COc1cc(/C=C/C(=O)c2ccc(C)cc2)ccc1Oc1nc(Nc2ccc(F)cc2)nc(N(C)C)n1	31.2% (inactive)
CCN(CC)CCOc1ccc(Nc2ncc3cc(-c4ccc(O)c(C#N)c4)c(=O)n(C)c3n2)cc1	11.9% (inactive)
CC(/C=C1\SC(=S)N(CCCC(=O)NC(CC(C)C)C(=O)O)C1=O)=C\c1ccccc1 (centres undefined)	99.8% (inactive)
COc1cc2c(c(OC)c1OC)C(=O)CC(c1cccc(NC(=O)c3cc(N)ccc3Cl)c1)O2 (centres undefined)	42.7% (inactive)
CC(=O)OC[C@@]1(C)C2CC[C@]3(C)C(CC=C4C5CC(C)(C)CC[C@]5(C(=O)Nc5cccc(C)c5)CC[C@]43C)[C@@]2(C)C[C@@H](OC(C)=O)[C@@H]1OC(C)=O (some centres undefined)	67.7% (inactive)
CCCCc1c(Nn2cnnn2)no[n+]1[O-]	49.3% (inactive)
CC(C)Sc1nc(NCCc2c[nH]c3ccccc23)c(C#N)c(-c2ccc(F)cc2)n1	11.2% (inactive)
C=C1CCC2C3(C)COC(c4ccc(F)cc4)OC3CCC2(C)C1CC(O)C1=CCOC1=O (centres undefined)	53.5% (inactive)
NS(=O)(=O)c1ccc(N=Nc2c(O)n(CC(=O)Nc3ccccc3Cl)c3ccccc23)cc1	15.4% (inactive)
Cc1ccccc1[C@H]1C(C(=O)c2ccc(Cl)cc2)C2(N[C@@H]1c1ccccc1)C(=O)Nc1ccc(Cl)cc12 (some centres undefined)	-72.2% (active)
CCCCCCCCc1ccc(S(=O)(=O)Nc2ccc(CC)cc2C(=O)O)cc1	102% (inactive)
CCC(C)(C)c1ccc(OCCCCN2CCN(c3ccncc3)CC2)cc1	-30.9% (active)
COc1ccc(C(=O)/C=C/c2ccc(Oc3nc(Nc4ccc(F)cc4)nc(N(C)C)n3)c(OC)c2)cc1	53.9% (inactive)
S=c1c2ccccc2nc2n1CCc1c-2[nH]c2ccccc12	40.8% (inactive)
CCOC(=O)COc1c(OC)c(OC)cc2oc(-c3cccc(C(=O)Nc4ccc(Cl)cc4)c3)cc(=O)c12	50.7% (inactive)

test system: RXF 393 renal; assay: as above; details: 10 µM unless noted

SMILES	growth
C/C(=N\N=C1/C(=O)Nc2ccc(Cl)cc21)c1ccc2c(c1)Nc1ccccc1S2	-11.5% (active)
CCCSc1nc(NCCc2c[nH]c3ccccc23)c(C#N)c(-c2ccc(F)cc2)n1	24.8% (inactive)
COc1cc(C2CC(c3cc(OC)c(OC)c(OC)c3)=NN2C(C)=O)ccc1OCc1ccccc1 (centres undefined)	31.4% (inactive)
Cc1cc2c(cc1Cl)C(=O)/C(=C/c1ccccc1)O2	-33.9% (active)
COc1ccc2[nH]cc(-c3nc(N)nnc3-c3cn(C)c4ncccc34)c2c1	81.5% (inactive)
Cc1ccc(C(=O)CSc2nc3ccc(F)cc3c(=O)n2-c2ccc(Cl)cc2)cc1	-10.6% (active)
CCCCSc1nc(NCCc2c[nH]c3ccccc23)c(C#N)c(-c2ccccc2)n1	-8.31% (active)
Cn1cc(-c2nc(N)nnc2-c2c[nH]c3ccc(Br)cc23)c2cccnc21	63.9% (inactive)
CN(C)CCOc1ccc(C(=O)C2[C@H](c3ccc(Cl)cc3)[C@@H](c3ccccc3)NC23C(=O)Nc2ccc(Br)cc23)cc1 (some centres undefined)	-0.638% (active)
CN1CCN(/C(=N\c2sc(-c3ccccc3)nc2-c2ccccc2)c2ccccc2)CC1	76.1% (inactive)
CCCSc1nc(NCCc2c[nH]c3ccccc23)c(C#N)c(-c2ccccc2)n1	55.2% (inactive)
CCN(CC)c1ccnc(CNCCSC(c2ccccc2)(c2ccccc2)c2ccc(OC)cc2)c1	-26% (active)
COc1cc2oc(-c3cccc(C(=O)Nc4cccc([N+](=O)[O-])c4)c3)cc(=O)c2c(OC)c1OC	-13.4% (active)
O=C(COc1ccc(NC(=O)Nc2ccc(Cl)c(Cl)c2)cc1)N=Nc1c(O)[nH]c2ccc([N+](=O)[O-])cc12	75.4% (inactive)
COc1cc(-c2nc3cc(Cl)c(Cl)cc3[nH]2)ccc1OCc1nnc(-c2cccs2)o1	-2.12% (active)
CCCCCCCCc1ccc(C(=O)Nc2ccc(C)cc2C(=O)O)cc1C	109% (inactive)
CCOP(=O)(OCCCl)c1nc(-c2ccc(C)cc2)oc1NCc1ccccc1 (centres undefined)	84.4% (inactive)
NS(=O)(=O)c1ccc(N=Nc2c(O)n(CC(=O)Nc3ccccc3)c3ccccc23)cc1	48.9% (inactive)
CC1(C)CC[C@]2(C(=O)Nc3ccccc3)CC[C@]3(C)C(=CCC4[C@@]5(C)C[C@@H](O)[C@H](O)[C@@](C)(CO)C5CC[C@]43C)C2C1 (some centres undefined)	17.6% (inactive)
